This is an account of results in PubChem BioAssay (NCATS).

“And” between values parts separate entries of the source, which are not always exact repeats. Equal entries are not always repeated. Records with an inconclusive call do not appear. The source made the active and inactive calls. Unless noted, the call rests on the fitted dose curve; in most records, active means well fitted inhibition curve with a large enough effect; inconclusive means small, poorly fitted or top-dose-only effect; inactive means flat fitted curve, though single readings scatter.

A short description of assay [1]: AP1 Signaling Pathway (AID 357; active means well fitted curve in either direction with a large enough effect, not every such curve was filed as active;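 further: ME-180 reporter cells stimulated with EGF at its EC50 level; on the % scale 0 is the no-effect control and ±100 the full control effect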). Put shortly: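 First, ME-180 AP-1-bla cells were cultured overnight at 37 °C in low-serum Opti-MEM. Next, titrated compounds with EC50 EGF were incubated 5 hours. Finally, CCF4 was added for 2.5 hours and the 460/530 nm ratio recorded.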
Assay [2] has as its target Cytochrome P450 1A2 (Homo sapiens) (UniProt P05177). Briefly: p450-cyp1a2 (AID 410; calls by dose curve; further: potency means the concentration at half of the fitted maximal effect). Put shortly:
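Luminescent readout of luciferin formed from Luciferin-ME by human CYP1A2; data normalized against complete inhibition by 57 uM furafylline. Enzyme 20nM, substrate 100uM at Km, 100mM KPO4 buffer, 60 min reaction at room temperature.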

Assay [3] is described as follows: NFAT Signaling Pathway (AID 444; active means well fitted curve in either direction with a large enough effect, not every such curve was filed as active;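 further: carbachol stimulus at about its EC50 of 1 µM final; on the % scale 0 is the no-effect control and ±100 the full control effect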). The settings on record: Jurkat NFAT-bla M1, carbachol, beta-lactamase ratio, 5 h. In outline:
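Jurkat cells carrying an NFAT-driven β-lactamase reporter and co-transfected muscarinic M1 receptor were treated with compound plus carbachol (1 uM final, an EC50 level) for 5 h at 37 °C. CCF4 loading followed for 1 h at RT; 460/530 nm ratio gave %activity.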

Assay [4] is described as follows: Stat Signaling Pathway (AID 446; active means well fitted curve in either direction with a large enough effect, not every such curve was filed as active;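 further: ME-180 cervical cancer cells given 40 pM IL-6 alongside compound; SIE-controlled beta-lactamase reporter measured as 460/530 nm FRET emission ratio; on the % scale 0 is the no-effect control and ±100 the full control effect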). Put shortly: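 ME-180 cells carrying a SIE-driven beta-lactamase reporter are stimulated with 40 pM IL-6 for 5 h at 37C in the presence of compound. The 460/530 nm FRET substrate ratio is read after 2.5 h at RT. Data are normalised to 300 pM IL-6 and to 125 nM JAK inhibitor controls.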
Assay [5] concerns the target Mitogen-activated protein kinase 10 (Mus musculus) (UniProt Q61831). Briefly: JNK3 AlphaScreen Assay (AID 530; active means well fitted curve in either direction with a large enough effect, not every such curve was filed as active;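 further: kinase came from lysate of stimulated human HepG2 cells; signal reports phosphorylation of biotinylated GST-cJun 1-79 at Ser73 with 10 µM ATP; on the % scale 0 is the no-effect control and ±100 the full control effect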). Put shortly:
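Inhibitors reduce antibody binding to phosphorylated biotin-cJun, lowering AlphaScreen luminescence. Lysates from HepG2 cells pre-activated by IL-1beta plus TNF-alpha supplied JNK3; compounds were titrated.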
In general terms: Alpha assays give light when donor and acceptor beads are brought close together.

Assay [6] has as its target 3',5'-cyclic-AMP phosphodiesterase 4B (Homo sapiens) (UniProt Q07343). Briefly: qHTS Assay for Inhibitors of PDE-IV (AID 607; active means well fitted activation curve with a large enough effect in the main read-out, with a control signal flat, not every such curve was filed as active; further: % of control where 0% means no effect). In outline: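 HEK293 ACTOne cells with CNG channel (1000/well), endogenous PDE4; membrane potential dye, compounds up to 22.9 uM final. Fluorescence Ex 535/Em 590; RO 20-1724 (100 uM final) as reference.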
Background: In qHTS, concentration-response curves come from the screen itself.

A short description of assay [7]: qHTS Assay for Lipid Storage Modulators (AID 1519; calls by dose curve). Conditions: Drosophila S3 cells, BODIPY lipid droplet/cell ratio, laser cytometry, cells loaded with oleic acid; for activity change, negative = inhibition: at 25.7 µM (top of the series). Put shortly:
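Cells seeded at 5,000 per well were treated with compounds over a concentration series and loaded with oleic acid (400 uM, as added). Lipid droplet fluorescence (488 nm excitation, 500-530 nm channel) was read by laser-scanning cytometry and normalized to 20 uM Triacsin C.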

Assay [8] has as its target Ubiquitin carboxyl-terminal hydrolase 1 (Homo sapiens) (UniProt O94782). Kind of assay: Inhibitors of USP1/UAF1: Pilot qHTS (AID 504865).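 Further: rhodamine fluorescence freed from ubiquitin-rhodamine substrate followed over time; top concentration of the series differs between compounds; on the % scale 0 is the no-effect control and ±100 the full control effect; nearly all actives have a fitted effect of over 35% in size.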 In outline:
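Kinetic fluorescence assay: 1nM USP1/UAF1, 15 min compound preincubation, then 150nM Ub-Rho; 480/540 nm.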

For assay [9], the target named is Glucocorticoid receptor (Homo sapiens) (UniProt P04150). Kind of assay: GR-EFC Redistribution (AID 451; calls by dose curve; further: potency means the concentration at half of the fitted maximal effect). Conditions: CHO-K1 GR-EFC translocation, beta-gal luminescence, 2 h. In outline:
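CHO-K1 cells stably expressing nuclear-localized β-gal enzyme acceptor and GR fused C-terminally to the enzyme donor fragment; ligand-driven nuclear translocation restores β-gal by complementation. Compounds titrated up to 46 uM final, 2 h at 37 °C; luminescence read.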

For assay [10], the target named is Luciferin 4-monooxygenase (Photinus pyralis) (UniProt P08659). Kind of assay: Biochemical firefly luciferase enzyme assay for NPC (AID 624030).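 Further: purified P. pyralis luciferase at 10 nM with luciferin and ATP substrate; 0% = DMSO and -100% = full luciferase inhibition by PTC124 control; nearly all actives have a fitted effect of over 70% in size.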 In outline:
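Counter-screen for direct inhibition of the luciferase enzyme by approved-drug library compounds, run at 10 nM enzyme in 50 mM Tris acetate (final). Luminescence was read within 5 min of enzyme-buffer addition and normalized to PTC124 versus DMSO (0%).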

Assay [11] in a line: qHTS profiling for inhibitors of Plasmodium falciparum proliferation (AID 504749).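 Further: 0% = DMSO vehicle and full inhibition = artemisinin control; nearly all actives have a fitted effect of over 60% in size.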 The settings on record: P. falciparum in erythrocytes, SYBR Green DNA, 72 h. In outline: (§1)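 Parasite proliferation within erythrocytes, 72 h exposure. Endpoint: SYBR Green I fluorescence after overnight lysis at room temperature. Controls: 0.29 uM artemisinin, DMSO.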
For the next assay, the system named is 3D7. Described as above. The settings on record: P. falciparum in erythrocytes, SYBR Green DNA, 72 h; series mostly up to 28.7 µM. Put shortly: as §1
For the next assay, the system named is C2A. The description is as above. Conditions: P. falciparum in erythrocytes, SYBR Green DNA, 72 h; series mostly up to 28.7 µM. Put shortly: as §1
Another assay concerns CP211. The assay is described as above. The settings on record: P. falciparum in erythrocytes, SYBR Green DNA, 72 h; series mostly up to 28.7 µM. In outline:
as §1

In the next assay the test system is CP217. The description is as above. The settings on record: P. falciparum in erythrocytes, SYBR Green DNA, 72 h; series mostly up to 28.7 µM. In outline:
as §1

The subject of a further assay is CP252. Described as above. Conditions: P. falciparum in erythrocytes, SYBR Green DNA, 72 h; series mostly up to 12.8 µM. Put shortly: as §1
The next assay relates to CP262. Described as above. The settings on record: P. falciparum in erythrocytes, SYBR Green DNA, 72 h; series mostly up to 28.7 µM. In outline: as §1
For a further assay, the system named is CP286. Described as above. Conditions: P. falciparum in erythrocytes, SYBR Green DNA, 72 h; series mostly up to 28.7 µM. Put shortly:
as §1

The subject of a further assay is ECU. The assay is described as above. The settings on record: P. falciparum in erythrocytes, SYBR Green DNA, 72 h; series mostly up to 28.7 µM. Put shortly:
as §1

In assay [12] the target is Glucocorticoid receptor (Homo sapiens) (UniProt P04150). Briefly: GR-GFP Redistribution (AID 450;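 active means compounds whose dose series gives a full or clear partial fitted curve of increased nuclear translocation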; further: potency means the concentration at half of the fitted maximal effect). Conditions: U2OS GR-GFP nuclear translocation, laser cytometry, 2 h.
Sequence of Glucocorticoid receptor (Homo sapiens) (P04150 whole entry, looked up, the tested form may be a part): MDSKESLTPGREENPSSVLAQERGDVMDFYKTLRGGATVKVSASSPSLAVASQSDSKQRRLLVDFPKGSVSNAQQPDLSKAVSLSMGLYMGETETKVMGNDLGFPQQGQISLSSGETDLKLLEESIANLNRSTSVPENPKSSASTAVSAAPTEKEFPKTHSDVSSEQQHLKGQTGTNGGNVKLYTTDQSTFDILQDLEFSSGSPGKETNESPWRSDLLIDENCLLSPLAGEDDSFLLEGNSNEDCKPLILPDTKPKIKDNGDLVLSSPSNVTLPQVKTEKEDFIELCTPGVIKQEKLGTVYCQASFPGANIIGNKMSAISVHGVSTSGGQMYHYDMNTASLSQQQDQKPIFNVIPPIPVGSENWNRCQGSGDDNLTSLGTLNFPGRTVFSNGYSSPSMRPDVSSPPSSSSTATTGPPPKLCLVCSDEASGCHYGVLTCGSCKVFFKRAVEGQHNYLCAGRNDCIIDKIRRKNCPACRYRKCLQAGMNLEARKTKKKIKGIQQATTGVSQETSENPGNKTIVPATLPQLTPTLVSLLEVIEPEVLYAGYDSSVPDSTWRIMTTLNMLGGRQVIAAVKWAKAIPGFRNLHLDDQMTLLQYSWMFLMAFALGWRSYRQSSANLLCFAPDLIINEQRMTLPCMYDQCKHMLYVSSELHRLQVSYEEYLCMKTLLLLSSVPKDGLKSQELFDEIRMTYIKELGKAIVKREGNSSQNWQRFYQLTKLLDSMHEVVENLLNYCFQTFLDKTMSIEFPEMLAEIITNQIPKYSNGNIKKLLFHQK
Where [13] appears, read: measured here: cell count channel max response.
[14] abbreviates: measured here: lipid channel max response.
Setting [15] is: at 12.8 µM (top of the series), parasite line A.
The mark [16] stands for this setting: at 12.8 µM (top of the series), parasite line B.

Sequence of Luciferin 4-monooxygenase (Photinus pyralis) (P08659 whole entry, looked up): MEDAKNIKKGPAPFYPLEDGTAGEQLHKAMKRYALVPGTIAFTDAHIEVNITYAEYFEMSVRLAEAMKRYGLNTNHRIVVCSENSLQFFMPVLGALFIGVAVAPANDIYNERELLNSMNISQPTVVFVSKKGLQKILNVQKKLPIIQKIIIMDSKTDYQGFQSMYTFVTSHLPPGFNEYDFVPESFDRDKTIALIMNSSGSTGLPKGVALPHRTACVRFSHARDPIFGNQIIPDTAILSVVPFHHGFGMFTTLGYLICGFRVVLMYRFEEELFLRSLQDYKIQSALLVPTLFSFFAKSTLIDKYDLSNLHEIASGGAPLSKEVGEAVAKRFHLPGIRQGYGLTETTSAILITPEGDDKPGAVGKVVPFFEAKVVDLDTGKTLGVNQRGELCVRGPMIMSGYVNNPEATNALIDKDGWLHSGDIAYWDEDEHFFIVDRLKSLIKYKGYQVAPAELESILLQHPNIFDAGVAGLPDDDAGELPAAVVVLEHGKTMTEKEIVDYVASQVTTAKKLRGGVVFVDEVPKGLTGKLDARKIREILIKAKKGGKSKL
Sequence of Cytochrome P450 1A2 (Homo sapiens) (P05177 whole entry, looked up): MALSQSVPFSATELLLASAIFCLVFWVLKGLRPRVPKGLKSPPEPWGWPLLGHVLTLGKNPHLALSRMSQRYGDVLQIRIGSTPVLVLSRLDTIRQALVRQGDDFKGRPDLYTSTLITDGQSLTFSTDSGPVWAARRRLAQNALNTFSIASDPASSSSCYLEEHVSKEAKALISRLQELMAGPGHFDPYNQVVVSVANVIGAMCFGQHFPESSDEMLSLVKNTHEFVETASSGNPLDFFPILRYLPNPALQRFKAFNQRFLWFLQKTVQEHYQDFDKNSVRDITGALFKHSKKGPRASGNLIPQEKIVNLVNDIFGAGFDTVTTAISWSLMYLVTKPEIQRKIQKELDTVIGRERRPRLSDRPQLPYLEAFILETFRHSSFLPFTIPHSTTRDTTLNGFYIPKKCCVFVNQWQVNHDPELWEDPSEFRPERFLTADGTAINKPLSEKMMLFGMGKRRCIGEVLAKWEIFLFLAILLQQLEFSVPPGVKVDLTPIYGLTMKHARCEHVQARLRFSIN
Sequence of 3',5'-cyclic-AMP phosphodiesterase 4B (Homo sapiens) (Q07343 whole entry, looked up): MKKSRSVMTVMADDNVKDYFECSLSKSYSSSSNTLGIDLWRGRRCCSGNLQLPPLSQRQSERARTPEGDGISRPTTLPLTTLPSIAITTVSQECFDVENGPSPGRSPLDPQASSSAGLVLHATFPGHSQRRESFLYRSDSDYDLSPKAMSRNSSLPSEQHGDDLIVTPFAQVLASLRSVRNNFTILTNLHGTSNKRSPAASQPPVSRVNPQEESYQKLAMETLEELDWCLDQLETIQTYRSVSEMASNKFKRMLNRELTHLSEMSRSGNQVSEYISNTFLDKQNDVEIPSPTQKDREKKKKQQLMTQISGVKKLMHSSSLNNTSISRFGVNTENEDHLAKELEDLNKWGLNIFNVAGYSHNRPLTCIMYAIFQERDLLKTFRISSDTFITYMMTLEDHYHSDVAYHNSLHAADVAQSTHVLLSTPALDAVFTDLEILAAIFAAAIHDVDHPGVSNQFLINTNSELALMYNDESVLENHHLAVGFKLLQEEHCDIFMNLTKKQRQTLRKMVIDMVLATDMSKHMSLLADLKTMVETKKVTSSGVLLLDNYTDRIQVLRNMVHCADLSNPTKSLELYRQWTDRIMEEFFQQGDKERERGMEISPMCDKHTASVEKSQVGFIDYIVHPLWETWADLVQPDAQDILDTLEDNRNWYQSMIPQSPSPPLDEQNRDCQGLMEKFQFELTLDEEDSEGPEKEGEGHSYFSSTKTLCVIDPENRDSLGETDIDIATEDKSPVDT
Sequence of Ubiquitin carboxyl-terminal hydrolase 1 (Homo sapiens) (O94782 whole entry, looked up): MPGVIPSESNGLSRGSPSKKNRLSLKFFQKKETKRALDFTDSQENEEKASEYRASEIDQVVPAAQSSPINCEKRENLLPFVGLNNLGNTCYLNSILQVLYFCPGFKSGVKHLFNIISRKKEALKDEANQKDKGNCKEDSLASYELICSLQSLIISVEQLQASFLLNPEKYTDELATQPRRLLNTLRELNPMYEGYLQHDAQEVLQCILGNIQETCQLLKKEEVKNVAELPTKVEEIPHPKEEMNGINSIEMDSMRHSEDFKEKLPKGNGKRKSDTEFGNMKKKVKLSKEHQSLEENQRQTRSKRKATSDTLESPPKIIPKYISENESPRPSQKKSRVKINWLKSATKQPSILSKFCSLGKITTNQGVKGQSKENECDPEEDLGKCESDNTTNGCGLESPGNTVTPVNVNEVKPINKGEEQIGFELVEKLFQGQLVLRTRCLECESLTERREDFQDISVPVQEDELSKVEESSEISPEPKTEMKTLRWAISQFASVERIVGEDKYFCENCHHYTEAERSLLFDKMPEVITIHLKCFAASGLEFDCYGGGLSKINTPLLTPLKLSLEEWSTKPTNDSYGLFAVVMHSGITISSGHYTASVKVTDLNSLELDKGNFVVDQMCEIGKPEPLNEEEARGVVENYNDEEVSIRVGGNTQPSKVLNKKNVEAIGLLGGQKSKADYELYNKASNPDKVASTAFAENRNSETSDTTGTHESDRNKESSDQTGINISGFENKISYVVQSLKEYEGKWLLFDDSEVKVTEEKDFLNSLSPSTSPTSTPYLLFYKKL

With `CCC[C@@](C)(COC(N)=O)COC(=O)NC(C)C`, the call in [1], in assay [4] and in assay [5] was inactive. In addition, the Potency result in [2], in [6] and in [8] was “inactive” each time. Besides, the activity change, negative = inhibition in assay [3] (at 17.2 µM (top of the series)) was -5.77% (inactive); in assay [3] (at 38 µM (top of the series)) it was -2.28% (inactive); in assay [7], -3.74% (inactive). Also, the max response in assay [7] (setting [13]) was 10.2%; in assay [7] (setting [14]), 7.74%.

`COC1=CC(=O)O[C@@H](/C=C\c2ccccc2)C1`: the molecule was called inactive in [1], in [4] and in assay [5]. Further, the Potency in assay [2] was 3.16 µM (active); in [9], > 20.6 µM (inactive). Besides, the activity change, negative = inhibition in assay [3] (at 17.2 µM (top of the series)) is -0.425% (inactive); in assay [7], 1.1% (inactive). The Potency result in assay [6] is “inactive”. The max response in [7] (setting [13]) was -5.23%; in assay [7] (setting [14]), -0.269%.

With `NCC[C@H](O)C(=O)N[C@H]1C[C@@H](N)[C@@H](O[C@H]2O[C@@H](CN)[C@@H](O)[C@@H](O)[C@@H]2N)[C@@H](O[C@H]2O[C@@H](CO)[C@@H](O)[C@@H]2O)[C@@H]1O`, the molecule was called inactive in assay [1], in [4] and in assay [5]. Also, the Potency entry (in [2]; in assay [6]; in assay [8]; in assay [10]; in the assay with 3D7; with C2A) was “inactive” each time. Besides, the Potency entry with CP211, in the assay on CP217, with CP252, in the assay on CP262, with CP286 and with ECU was “inactive” in each case. Also, the activity change, negative = inhibition in assay [3] (at 17.2 µM (top of the series)) is -14.8% (inactive); in assay [7] it was -3.44% (inactive). Also, the max response was -10.6% in [7] (setting [13]) and -13.9% in [7] (setting [14]). Besides, the activity, negative = inhibition is 12.6% (inactive) in assay [11] (setting [15]) and 8.36% (inactive) in [11] (setting [16]).

As to `C[N+]1(C)[C@@H]2CC[C@H]1CC(OC(=O)[C@@H](CO)c1ccccc1)C2` (some centres undefined), the call in [1], in assay [4] and in assay [5] was inactive. Also, the Potency result (in assay [2]; in assay [6]; in assay [8]; in assay [10]; in the assay with 3D7; in the assay with C2A) was “inactive” each time. Moreover, the Potency result in the assay on CP211, in the assay on CP217, in the assay on CP252, with CP262, in the assay on CP286 and in the assay with ECU was “inactive” in each case. The Potency is > 46 µM (inactive) and > 20.6 µM (inactive) in [12]; > 46 µM (inactive) and > 20.6 µM (inactive) in assay [9]. The activity change, negative = inhibition in assay [7] was -3.15% (inactive). In addition, the values for the max response in assay [7] (setting [13]) and in assay [7] (setting [14]) were -7.55% and -13.1%, respectively. Further, the activity, negative = inhibition in assay [11] (setting [15]) was -5.22% (inactive); in assay [11] (setting [16]), 11.2% (inactive).

`CC(C)N(CC[C@@](C(N)=O)(c1ccccc1)c1ccccn1)C(C)C`: the molecule was called inactive in assay [1], in assay [4] and in assay [5]. Further, the Potency result (in assay [2]; in [6]; in assay [8]; in assay [10]; in the assay with 3D7; with C2A) was “inactive” each time. The Potency result in the assay with CP211, in the assay on CP217, in the assay with CP252, in the assay on CP262, in the assay on CP286 and in the assay on ECU was “inactive” throughout. Further, the activity change, negative = inhibition in [7] is 0.14% (inactive). Moreover, the max response in [7] (setting [13]) was -13.9%; in assay [7] (setting [14]) it was -14.1%. The activity, negative = inhibition is 9.42% (inactive) in assay [11] (at 28.7 µM (top of the series), parasite line A) and 2.7% (inactive) in assay [11] (at 28.7 µM (top of the series), parasite line B).
